Legend:
Assay in all cases: PBM binding z-score (relative to random genomic background probes); higher = stronger binding; sequences stand for … in GC…GCGATTGACAGCGTAGAATGAAGG
[1] = tested on: FXR:RXRa (NR concentration 270 nM, RXRa partner concentration 90 nM)
Procedure, shortened: (§1)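 Custom Agilent 4×180K protein-binding microarrays carried double-stranded probes, each with a 34-nt variable region. These regions held direct-repeat seeds, single-nucleotide variants, half-site ablations and random human genomic background sequences. Ligand-free nuclear receptor dimers were incubated on the arrays for 1 h, antibodies against each partner (one per run) detected binding, and scanned fluorescence was regression-normalized. Binding z-scores take the random background probes as reference.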

[2] = tested on: LXRa:RXRa (NR concentration 270 nM, RXRa partner concentration 90 nM)
Procedure, shortened: as §1

[3] = tested on: LXRa homodimer (NR concentration 270 nM)
Procedure, shortened: as §1

[4] = tested on: LXRb:RXRa (NR concentration 270 nM, RXRa partner concentration 90 nM)
Procedure, shortened: as §1

[5] = tested on: LXRb homodimer (NR concentration 270 nM)
Procedure, shortened: as §1

[6] = tested on: PPARa:RXRa (NR concentration 270 nM, RXRa partner concentration 90 nM)
Procedure, shortened: as §1

[7] = tested on: PPARg:RXRa (NR concentration 180 nM, RXRa partner concentration 90 nM)
Procedure, shortened: as §1

[8] = tested on: PPARg:RXRa 270nM:90nM, anti-RXR (NR concentration 270 nM, RXRa partner concentration 90 nM)
Procedure, shortened: as §1

[9] = tested on: PPARg:RXRa 30nM:10nM, anti-RXR (NR concentration 30 nM, RXRa partner concentration 10 nM)
Procedure, shortened: as §1

[10] = tested on: PPARg:RXRa 90nM:30nM, anti-RXR (NR concentration 90 nM, RXRa partner concentration 30 nM)
Procedure, shortened: as §1

| Sequence | PBM binding z-score [1] | PBM binding z-score [2] | PBM binding z-score [3] | PBM binding z-score [4] | PBM binding z-score [5] | PBM binding z-score [6] | PBM binding z-score [7] | PBM binding z-score [8] | PBM binding z-score [9] | PBM binding z-score [10] |
| --- | --- | --- | --- | --- | --- | --- | --- | --- | --- | --- |
| CCTACTGGACCAAAGGTCATTGATTCCAATGCTC | 4.9 | 5.68 | 5.86 | 5.23 | 2.31 | 6.24 | 10.5 | 9.96 | 10.5 | 10.8 |
| GCTGCTAGGTCAACTGATGGTCAGGTAAAGCTCG | 4.16 | 2.9 | 0.318 | 2.37 | 0.0406 | 3.7 | 2.95 | 3.33 | 0.765 | 1.9 |
| TCATGTAGATCAACAGGAGGTTAAGAAAGATCGA | 0.191 | 1.12 | 0.0437 | 0.814 | -0.691 | 1.38 | 0.396 | 1.35 | 2.65 | 1.97 |
| ACTAGCAAGCCAAGTTTGGGTCACTCAAACAAAG | -0.12 | -0.258 | -0.55 | 0.443 | -0.728 | 0.909 | -0.253 | 0.132 | -0.505 | -0.56 |
| TCTAGTAGTTGATTAGGGCAACCGAAACAGCGGA | 0.323 | 0.0277 | -0.246 | 0.0544 | -0.448 | 0.658 | 0.17 | 1.41 | 2.74 | 2.06 |
| CAAACTAGGTTACGAAAGGTCAAAGTCGAATGAC | 5.93 | 8.59 | 8.28 | 7.69 | 2.88 | 6.1 | 8.03 | 7.02 | 4.81 | 6.47 |
| CGTCAAAGTTCAACTAAGGTACCGTAAAGCACGC | 7.12 | 6.16 | 4.3 | 4.18 | 2.24 | 5.12 | 4.93 | 5.42 | 2.29 | 4.15 |
| CAAACTAGATCAAGGTCAAAGTCGGTTTGTGCCA | 4.53 | 4.46 | 3.64 | 3.65 | 0.973 | 4.54 | 3.63 | 3.99 | 1.31 | 2.91 |
| AGTCAAAGTTCAGGACGAGGCAACGTAAAGCACG | 3.7 | 3.55 | 1.2 | 1.5 | -0.0334 | 3.22 | 4.51 | 4.56 | 1.57 | 3.42 |
| AATACAGGGTCACTAGGCCTGAGTAGGTACGAAT | 6.29 | 4.71 | 0.651 | 3.72 | 0.544 | 5.53 | 6.71 | 5.29 | 2.26 | 4.42 |
| GGAACGAGGGCAAAGTTTATAGCATCTGTCGACG | 1.77 | 1.29 | 0.174 | 1.19 | -0.358 | 4.45 | 7.54 | 7.55 | 7 | 7.92 |
| GCTAGCAGGCCATATGGGTCACTCAATGACGGGC | 0.207 | 0.285 | -0.185 | 0.489 | -0.907 | 1.98 | 1.57 | 1.27 | -0.31 | 0.766 |
| CTACCAAGGTGAACAAGGACGTTGATTACTATTC | 0.78 | 0.235 | 0.0356 | 0.647 | -0.411 | 0.963 | 0.812 | 0.636 | 0.194 | 0.209 |
| AGAATGTGGTTATTAAGATCAGGGAATTGCGGTC | 0.0647 | -0.0146 | 0.00993 | -0.0352 | 0.111 | -0.0476 | 0.144 | 0.078 | -0.037 | 0.417 |
| CATGCAGGGTCAGCTAGGCCAGAGTAGGGACGGC | 4.4 | 2.77 | -0.597 | 2.03 | -0.151 | 4.36 | 2.66 | 3.1 | 0.694 | 1.84 |
| CCTGCTAGATCATGGTCAGCTAATCTACAGTATG | -0.747 | -0.678 | -0.68 | -0.476 | -0.922 | -0.672 | 0.0409 | -0.513 | -0.306 | -0.269 |
| CCGACTGGGGCACAAGGTTACCATAAGCCAGCCC | 0.122 | 1.73 | -0.433 | 0.74 | -1.16 | 2.2 | 2.92 | 3.16 | 0.724 | 2.49 |
| CGTCGAAGGTCAAAGGTCAGTGAAGAGATGACGG | 8.44 | 6.95 | 3.31 | 6.62 | 1.89 | 7.42 | 10.4 | 8.74 | 7.87 | 8.95 |
| TCGAGTCGGTTAGGGGCATTCAGAATGGCGTCGA | 0.0826 | -0.161 | -0.614 | 0.203 | -0.666 | 0.491 | -0.446 | 0.528 | 0.725 | 0.702 |
| CAAACTAGGTCAAGAGGTCTAAGTCCGCTTCCCG | 3.48 | 2.8 | 0.46 | 1.7 | -0.0852 | 4.97 | 7.75 | 6.93 | 4.73 | 6.71 |
| AGAATGAGGTTATTAGGATCAGGGAATTGCGGTC | 2.04 | 1.69 | 0.286 | 1.38 | 0.314 | 2.79 | 2.39 | 2.69 | 0.762 | 1.59 |
| TGCATGAGGTTATAAGATCAGGGAACGTTGCAAA | 1.67 | 1.59 | -0.113 | 0.956 | 0.14 | 2.37 | 0.778 | 1.2 | 0.448 | 0.789 |
| ACTAGCAGGCCAAGTATGGGTCACTCAAACAAAG | 0.0234 | 0.143 | -0.148 | 0.932 | -0.854 | 1.74 | 0.661 | 0.755 | -0.094 | 0.375 |
| CCTACTGGGCCAAAAAGGTGATTGATGCCGATAA | -0.195 | -0.147 | -0.405 | -0.234 | -0.963 | 0.761 | 0.56 | 0.945 | -0.119 | 0.309 |

— the supplement of paper PMC6555819
